Assay results published in PubChem BioAssay AID1159580 (chemical genetic matrix, 2015).
Several values for one entry are separate records, joined by “and”; a condition that tells them apart may be missing. Equal entries are not always repeated. Screen size: about 5,500 compounds; about 2,000 (36%) were called active. Roughly 18% stayed inconclusive and do not appear here. No stated cut-off is given here; in the data, active means normalized growth mostly below about 0.91 (no sharp cut-off); inconclusive means no clear call, values can overlap the other calls; inactive means mostly above about 0.92. This is one part of the list.

Experiment: chemical genetic growth profiling, strain panel (AID 1159580);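 further: tested at 20 µM; growth read once vehicle control cultures reached saturation at 30 °C; 1 = growth at the plate median or of vehicle wells; lower values mean less growth of the strain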
Conditions: growth OD

Measured: normalized growth

NC(=O)c1cccc(N)c1
inactive: S. cerevisiae deletion strains, locus YJR043C, strain POL32, hits give low values 1.01 | S. cerevisiae deletion strains, locus YJR075W, strain HOC1, hits give low values 1.01 | S. cerevisiae deletion strains, locus YKL009W, strain mrt4, hits give low values 0.996 | S. cerevisiae deletion strains, locus YKL068W, hits give low values 0.993 | S. cerevisiae deletion strains, locus YKL085W, strain MDH1 (second series), hits give low values 1 | S. cerevisiae deletion strains, locus YKL085W, strain MDH1, hits give low values 1 | S. cerevisiae deletion strains, locus YKL160W, strain elf1, hits give low values 0.984 | S. cerevisiae deletion strains, locus YKL190W, strain CNB1, hits give low values 1.02 | S. cerevisiae deletion strains, locus YKR001C, strain vps1, hits give low values 0.996 | S. cerevisiae deletion strains, locus YKR026C, strain gcn3, hits give low values 0.977 | S. cerevisiae deletion strains, locus YKR091W, strain srl3, hits give low values 0.977 | S. cerevisiae deletion strains, locus YLL001W, strain dnm1, hits give low values 0.93 | S. cerevisiae deletion strains, locus YLL026W, hits give low values 0.984 | S. cerevisiae deletion strains, locus YLL041C, strain sdh2, hits give low values 0.97 | S. cerevisiae deletion strains, locus YLR027C, strain aat2, hits give low values 0.997 | S. cerevisiae deletion strains, locus YLR039C, strain RIC1, hits give low values 1 | S. cerevisiae deletion strains, locus YLR058C, strain SHM2, hits give low values 1.01 | S. cerevisiae deletion strains, locus YLR102C, strain apc9, hits give low values 0.998 | S. cerevisiae deletion strains, locus YLR221C, strain rsa3, hits give low values 0.962 | S. cerevisiae deletion strains, locus YLR258W, strain gsy2, hits give low values 0.972 | S. cerevisiae deletion strains, locus YLR262C, strain YPT6 (second series), hits give low values 0.966 | S. cerevisiae deletion strains, locus YLR262C, strain YPT6, hits give low values 1.01 | S. cerevisiae deletion strains, locus YLR268W, strain sec22, hits give low values 0.996 | S. cerevisiae deletion strains, locus YLR320W, strain mms22, hits give low values 0.988 | S. cerevisiae deletion strains, locus YLR330W, strain CHS5, hits give low values 1.01 | S. cerevisiae deletion strains, locus YLR342W, strain FKS1 (second series), hits give low values 1.01 | S. cerevisiae deletion strains, locus YLR342W, strain FKS1, hits give low values 0.942 | S. cerevisiae deletion strains, locus YLR357W, strain rsc2, hits give low values 0.976 | S. cerevisiae deletion strains, locus YLR370C, strain arc18, hits give low values 0.941 | S. cerevisiae deletion strains, locus YLR371W, strain rom2, hits give low values 1 | S. cerevisiae deletion strains, locus YLR384C, strain iki3, hits give low values 0.992 | S. cerevisiae deletion strains, locus YLR418C, strain cdc73, hits give low values 1.01 | S. cerevisiae deletion strains, locus YML016C, strain PPZ1, hits give low values 1 | S. cerevisiae deletion strains, locus YML032C, strain rad52, hits give low values 0.993 | S. cerevisiae deletion strains, locus YML120C, strain ndi1, hits give low values 0.994 | S. cerevisiae deletion strains, locus YML124C, strain tub3, hits give low values 0.995 | S. cerevisiae deletion strains, locus YMR058W, strain fet3, hits give low values 0.965 | S. cerevisiae deletion strains, locus YMR078C, strain ctf18, hits give low values 0.999 | S. cerevisiae deletion strains, locus YMR125W, strain sto1, hits give low values 0.976 | S. cerevisiae deletion strains, locus YMR129W, hits give low values 1.01 | S. cerevisiae deletion strains, locus YMR205C, strain PFK2, hits give low values 0.991 | S. cerevisiae deletion strains, locus YMR223W, strain ubp8, hits give low values 0.993 | S. cerevisiae deletion strains, locus YMR231W, strain pep5, hits give low values 0.984 | S. cerevisiae deletion strains, locus YMR263W, strain SAP30, hits give low values 1.02 | S. cerevisiae deletion strains, locus YMR307W, strain GAS1, hits give low values 1.02 | S. cerevisiae deletion strains, locus YNL067W, strain RPL9B, hits give low values 1.01 | S. cerevisiae deletion strains, locus YNL071W, strain lat1, hits give low values 0.961 | S. cerevisiae deletion strains, locus YNL128W, strain TEP1, hits give low values 1.01 | S. cerevisiae deletion strains, locus YNL153C, strain GIM3, hits give low values 1.01 | S. cerevisiae deletion strains, locus YNL175C, strain NOP13, hits give low values 1.02 | S. cerevisiae deletion strains, locus YNL197C, strain WHI3, hits give low values 1.01 | S. cerevisiae deletion strains, locus YNL209W, strain ssb2, hits give low values 0.985 | S. cerevisiae deletion strains, locus YNL224C, strain SQS1, hits give low values 1.02 | S. cerevisiae deletion strains, locus YNL233W, strain BNI4, hits give low values 0.999 | S. cerevisiae deletion strains, locus YNL248C, strain rpa49, hits give low values 0.974 | S. cerevisiae deletion strains, locus YNL250W, strain rad50, hits give low values 0.988 | S. cerevisiae deletion strains, locus YNL271C, strain bni1, hits give low values 0.989 | S. cerevisiae deletion strains, locus YNL298W, strain CLA4, hits give low values 1.01 | S. cerevisiae deletion strains, locus YNL307C, strain MCK1, hits give low values 0.996 | S. cerevisiae deletion strains, locus YNL322C, strain KRE1 (second series), hits give low values 0.968 | S. cerevisiae deletion strains, locus YNL322C, strain KRE1, hits give low values 1.01 | S. cerevisiae deletion strains, locus YNR049C, strain mso1, hits give low values 0.965 | S. cerevisiae deletion strains, locus YNR052C, strain pop2, hits give low values 1 | S. cerevisiae deletion strains, locus YOL006C, strain TOP1, hits give low values 1.06 | S. cerevisiae deletion strains, locus YOL012C, strain htz1 1 | S. cerevisiae deletion strains, locus YOL147C, strain pex11, hits give low values 1 | S. cerevisiae deletion strains, locus YOR001W, strain rrp6, hits give low values 0.97 | S. cerevisiae deletion strains, locus YOR061W, strain CKA2, hits give low values 1 | S. cerevisiae deletion strains, locus YOR069W, strain VPS5, hits give low values 1.01 | S. cerevisiae deletion strains, locus YOR070C, strain gyp1, hits give low values 1.02 | S. cerevisiae deletion strains, locus YOR080W, strain dia2, hits give low values 0.981 | S. cerevisiae deletion strains, locus YOR083W, strain WHI5 (second series), hits give low values 1.02 | S. cerevisiae deletion strains, locus YOR083W, strain WHI5, hits give low values 0.994 | S. cerevisiae deletion strains, locus YOR106W, strain vam3, hits give low values 0.972 | S. cerevisiae deletion strains, locus YOR136W, strain idh2, hits give low values 0.993 | S. cerevisiae deletion strains, locus YOR144C, strain elg1, hits give low values 0.992 | S. cerevisiae deletion strains, locus YOR184W, strain ser1, hits give low values 1 | S. cerevisiae deletion strains, locus YOR265W, strain rbl2, hits give low values 0.968 | S. cerevisiae deletion strains, locus YOR270C, strain vph1, hits give low values 0.995 | S. cerevisiae deletion strains, locus YOR290C, strain snf2, hits give low values 0.974 | S. cerevisiae deletion strains, locus YOR316C, strain cot1, hits give low values 1 | S. cerevisiae deletion strains, locus YPL051W, strain arl3, hits give low values 1 | S. cerevisiae deletion strains, locus YPL055C, strain LGE1, hits give low values 1.06 | S. cerevisiae deletion strains, locus YPL078C, strain atp4, hits give low values 0.963 | S. cerevisiae deletion strains, locus YPL106C, strain sse1, hits give low values 0.964 | S. cerevisiae deletion strains, locus YPL240C, strain hsp82, hits give low values 0.984 | S. cerevisiae deletion strains, locus YPL241C, strain CIN2, hits give low values 1.01 and 1 | S. cerevisiae deletion strains, locus YPR119W, strain clb2, hits give low values 0.988 | S. cerevisiae deletion strains, locus YPR141C, strain kar3, hits give low values 0.996 | S. cerevisiae deletion strains, locus YPR163C, strain tif3, hits give low values 1 | S. cerevisiae deletion strains, locus YPR167C, strain met16, hits give low values 0.996 | S. cerevisiae deletion strains, strain wtn01, hits give low values 0.983 | S. cerevisiae strains, strain wild type, hits give low values 1
